# Test results: the supplement of paper PMC6897291
# Test system: RIVA
# Assay: growth inhibition by drug plus 177Lu-lilotomab satetraxetan (1 - RLU/untreated control) (fraction); higher = stronger inhibition
# Conditions: 177Lu-lilotomab satetraxetan 0.5 ug/ml
# Method: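 RIVA (RI-1) ABC-DLBCL cells were pretreated or not for 18 h with 0.5 ug/ml 177Lu-lilotomab satetraxetan (600 MBq/mg), washed and seeded (3000 cells/well) on 384-well plates pre-printed with the Selleck Cambridge Cancer Compound library. Viability was read by RealTime-Glo luminescence on days 3-6 after seeding. Effect = 1 - RLU/mean RLU of the 48 untreated no-drug control wells per plate; Bliss score = (M-E)/(1-Fa).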
Compound,"growth inhibition by drug plus 177Lu-lilotomab satetraxetan (10 nM, time (day): 3)","growth inhibition by drug plus 177Lu-lilotomab satetraxetan (10 nM, time (day): 4)","growth inhibition by drug plus 177Lu-lilotomab satetraxetan (10 nM, time (day): 5)","growth inhibition by drug plus 177Lu-lilotomab satetraxetan (10 nM, time (day): 6)","growth inhibition by drug plus 177Lu-lilotomab satetraxetan (100 nM, time (day): 3)","growth inhibition by drug plus 177Lu-lilotomab satetraxetan (100 nM, time (day): 4)","growth inhibition by drug plus 177Lu-lilotomab satetraxetan (100 nM, time (day): 5)","growth inhibition by drug plus 177Lu-lilotomab satetraxetan (100 nM, time (day): 6)"
Cc1cn(-c2cc(NC(=O)c3ccc(C)c(Nc4nccc(-c5cccnc5)n4)c3)cc(C(F)(F)F)c2)cn1 [Nilotinib (AMN-107)],0.372,0.516,0.522,0.537,0.362,0.471,0.491,0.466
Cn1cncc1[C@@](N)(c1ccc(Cl)cc1)c1ccc2c(c1)c(-c1cccc(Cl)c1)cc(=O)n2C [Tipifarnib (Zarnestra)],0.37,0.421,0.452,0.489,0.482,0.521,0.511,0.536
NC(=O)c1ccc(-c2nc(-c3ccccn3)c(-c3ccc4c(c3)OCO4)[nH]2)cc1,0.633,0.64,0.642,0.63,0.438,0.521,0.528,0.52
CC(C)n1c(/C=C/C(O)CC(O)CC(=O)O)c(-c2ccc(F)cc2)c2ccccc21 (stereo not given) [Fluvastatin sodium (Lescol)],0.511,0.544,0.565,0.555,0.516,0.511,0.53,0.525
CC(=O)O[C@H]1C(=O)[C@@]2(C)[C@H]([C@H](OC(=O)c3ccccc3)[C@]3(O)C[C@H](OC(=O)[C@H](O)[C@@H](NC(=O)c4ccccc4)c4ccccc4)C(C)=C1C3(C)C)[C@]1(OC(C)=O)CO[C@@H]1C[C@@H]2O [Paclitaxel (Taxol)],0.961,0.977,0.983,0.986,0.968,0.979,0.984,0.986
